Compound activity as filed in PubChem BioAssay.
Rows were chosen to be rich in hits. Some 11% of all compounds tested hit in one or more screens of this group.
ALDH1A1 block – inhibitors of human aldehyde dehydrogenase 1A1; P00352; Purified ALDH1A1, NADH fluorescence, propionaldehyde substrate; Potency, µM (series often up to 75.3 µM), inactives show at the highest dose activity, negative = inhibition, actives largely listed as inhibitors; hit rate 7.3% among 220,000; AID 1030; active = well fitted inhibition curve with a large enough effect, not every such curve was filed as active; inconclusive = small, poorly fitted or top-dose-only effect, or another doubt; inactive = no such curve, though single readings can be large or run the other way;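 also: potency is read from the fitted curve at half-maximal effect; plate controls were no enzyme wells and a reference inhibitor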
Target sequence (P00352 whole entry, looked up): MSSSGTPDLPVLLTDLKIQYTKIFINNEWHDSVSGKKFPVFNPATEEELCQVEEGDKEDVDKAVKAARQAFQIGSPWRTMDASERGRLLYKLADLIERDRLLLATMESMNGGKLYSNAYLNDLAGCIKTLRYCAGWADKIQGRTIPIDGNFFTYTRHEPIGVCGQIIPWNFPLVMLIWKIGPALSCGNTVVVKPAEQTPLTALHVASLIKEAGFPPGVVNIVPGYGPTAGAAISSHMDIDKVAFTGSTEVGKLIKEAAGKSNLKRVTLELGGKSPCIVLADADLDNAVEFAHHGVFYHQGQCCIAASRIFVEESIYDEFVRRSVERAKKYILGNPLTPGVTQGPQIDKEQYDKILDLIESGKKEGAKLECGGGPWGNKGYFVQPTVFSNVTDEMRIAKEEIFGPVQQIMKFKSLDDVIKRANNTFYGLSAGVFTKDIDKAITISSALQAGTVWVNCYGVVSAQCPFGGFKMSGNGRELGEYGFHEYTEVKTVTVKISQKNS
HPGD block – HPGD (human) dehydrogenase inhibition. hit rate 4.3% among 150,000. P15428. AID 894. purified HPGD, NADH fluorescence kinetic, PGE2 substrate. Potency, µM, for inactives: top-dose activity change, negative = inhibition, hits mostly inhibitors; active = well fitted inhibition curve with a large enough effect, not every such curve was filed as active; inconclusive = small, poorly fitted or top-dose-only effect, or another doubt; inactive = no such curve, though single readings can be large or run the other way; also: potency is read from the fitted curve at half-maximal effect; % is scaled to controls: 0 for no effect and ±100 for the full control effect
Target sequence (P15428 whole entry, looked up): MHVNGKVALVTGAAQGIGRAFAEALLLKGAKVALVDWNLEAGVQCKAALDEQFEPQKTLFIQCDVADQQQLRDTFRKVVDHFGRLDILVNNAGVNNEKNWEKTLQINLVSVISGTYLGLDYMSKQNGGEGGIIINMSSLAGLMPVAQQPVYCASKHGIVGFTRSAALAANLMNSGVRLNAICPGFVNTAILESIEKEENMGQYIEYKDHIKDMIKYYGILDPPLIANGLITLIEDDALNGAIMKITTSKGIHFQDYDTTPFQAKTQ
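20 nM HPGD preincubated 15 min at room temperature with compound in 50 mM Tris-HCl pH 8, 0.01% Tween 20. Started with 1 mM NAD+ and 30 uM prostaglandin E2; NADH fluorescence (360/450 nm) read 5 times over 30-s intervals, last minus first.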
HttQ103 aggreg – inhibitors of mutant huntingtin aggregate formation in PC12 cells. PC12 HttQ103-GFP aggregates, Acumen cytometry, 40 h. Potency, µM (series often up to 46.1 µM), for the others: at the highest dose activity change, negative = inhibition, usual class: inhibitors. hit rate 1.1% among 220,000. AID 1688; also: potency is read from the fitted curve at half-maximal effect; % is scaled to controls: 0 for no effect and ±100 for the full control effect; nearly all actives have a fitted effect of over 60% in size
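Aggregates are detected as GFP objects 1–25 µm with signal 6 STDEV over background in lysates of induced PC12 cells. These carry Huntingtin exon 1 with 103 glutamines fused to GFP under an ecdysone promoter; compounds titrated.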
PNC inhibitor – blocks assembly of the perinucleolar compartment; PC3M PTB-GFP, PNC prevalence imaging, 16 h; active compounds read low; activity change (PNC), negative = inhibition, % at 10 µM; AID 2417; hit rate 3.1% among 140,000;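 active = readout at or below -70, meaning at least 70% loss of cells showing the perinucleolar compartment, a nuclear body marking cancer cells; inconclusive = readout between -30 and a set limit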;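 also: plate controls were DMSO wells for no effect and camptothecin positive control wells for full effect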
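Compounds are pinned in duplicate onto adhered PC3M cells stably expressing GFP-tagged PTB and incubated 16 h at 37 C. Cells are then fixed, nuclei stained with Hoechst, and PNC-positive cells counted.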
HTT cytoprotect – Huntington cell model cytoprotection by ATP luminescence. PC12 HTT-Q103 induced, cytoprotection, ATP luminescence, 40 h. Potency, µM (highest dose often 56.4 µM), for the others: cytoprotection (ATP increase), hits mostly activators. hit rate 0.14% among 230,000; also: potency is read from the fitted curve at half-maximal effect; % of control where 0% means no effect; nearly all actives have a fitted effect of over 45% in size
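Huntington model: PC12 line, ecdysone-inducible HTTQ103 exon1–GFP, tebufenozide 100 nM. Test articles in a dose series. Endpoint luminescence from cellular ATP.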
CBFb RUNX1 block – blocks binding between human CBF-beta and RUNX1 | AlphaScreen CBFb-His/RUNX1-biotin binding, biochemical | Potency, µM (titrated, usually from 59.8 µM), for inactives: at the highest dose activity, negative = inhibition, most hits filed as inhibitors | 230,000 tested, under 10 active | Q01196+Q13951; also: % of control where 0% means no effect
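AlphaScreen binding: CBFb-His and RUNX1-biotin (30 nM each) preincubated 20 min, compound added for 15 min, then nickel and streptavidin beads for 90 min, all at room temperature. Disruption of the interaction by any mechanism counts as activity.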
* marks the source's active call; other numbers are inactive results; ? = inconclusive; / = not tested or not shown; [ ] = another dose, or the depositor's remark. Unless noted, calls follow the shape of the dose curve; as a rule, active = well fitted curve in the direction sought with a large enough effect; inconclusive = small, poorly fitted or top-dose-only effect, or another doubt; inactive = no such curve, though single readings can be large; an effect the other way counts as inactive or inconclusive.

SMILES	ALDH1A1 block	HPGD block	HttQ103 aggreg	PNC inhibitor	HTT cytoprotect	CBFb RUNX1 block
Cc1cc(C(=O)OCC(=O)c2ccc(Cl)c([N+](=O)[O-])c2)c2cccc(C)c2n1	13µM*	-18%	25%	18	22%[10 µM]	?
CCCc1nc2ccccc2c(C(=O)OC(C)C(=O)NCc2ccc3c(c2)OCO3)c1CC (centres undefined)	4.5µM*	-21%	2%	?	/	3%
CC(=O)C1=C(O)C(=O)N(C2CCCCC2)C1c1ccccc1 (centres undefined)	22µM*	-17%	4%	-28	-3%[10 µM]	3%
COc1cc(CNCCc2c[nH]c3ccccc23)cc(Cl)c1OCC(N)=O	16µM*	/	17%[9.22 µM]	/	8%[10 µM]	1%
Cc1c(C(=O)N2CCCCC2)sc(NC(=O)c2ccco2)c1C#N	-10%	16µM*	-26%	52	-8%[10 µM]	5%
COc1ccc(C)cc1NC(=O)CN1CCN(S(=O)(=O)c2ccc(Br)cc2)CC1	0.16µM*	-10%	6%	-28	7%	5%
CN1CCN(c2nc(-c3ccccc3C(F)(F)F)nc3ccccc23)CC1	-6%	/	/	/	-24%	/
Cc1cc(C)c2cc(CN(CCO)Cc3nnnn3Cc3ccccc3)c(=O)[nH]c2c1	5µM*	-3%	8%	-3	-2%[10 µM]	8%
O=C(CCl)N=c1sccn1Cc1ccccc1Cl	/	/	-4%[9.22 µM]	/	10%[10 µM]	5%
c1ccc(-c2cn(-c3ccccc3)c3[n+]2CCS3)cc1	16%	/	?	/	-48%	15%
CC1(C)OC(=O)C(=Cc2ccc(-c3ccc(Cl)c(C(=O)O)c3)o2)C(=O)O1	?	/	-4%	/	13%[10 µM]	-13%
CCC[C@@H]1C[C@@]1(CCC)[C@@H](NC(=O)Oc1ccccc1)c1ccc(C(=O)OC)cc1	3%	-5%	/	/	-2%	13%
COc1ccc(CN2CCNC(=O)C2CC(=O)N2CCc3ccccc3C2)c(OC)c1 (centres undefined)	-12%	/	-4%[9.22 µM]	/	17%[10 µM]	1%
O=C(NCc1ccncc1)c1ccc(N2CCCC2)c([N+](=O)[O-])c1	?	/	?	/	-126%	-16%
CCOc1cc(CN2CCCCC2)ccc1OC	0%	0%	-5%	-28	4%	6%
CC(=O)O[C@@H](C)C[N+](C)(C)C	-4%[20.9 µM]	-7%	12%[20.6 µM]	/	?	-5%[21.7 µM]
Cc1ccc(C(=O)NCC(=O)OCC(=O)c2c(N)n(C)c(=O)n(C)c2=O)s1	19%	0%	-18%	?	15%[10 µM]	1%
Fc1ccccc1NC(=S)NCc1ccc2c(c1)OCO2	-14%	-16%	-7%	1	10%[10 µM]	12%
O=C(CSc1nnnn1-c1ccc2c(c1)OCCO2)N1CCc2ccccc21	-1%	/	-4%	?	-9%[10 µM]	1%
Cc1ccc(NC(=O)Cc2ccc3c(c2)OCCO3)cc1S(=O)(=O)N1CCCCC1	/	/	12%[9.22 µM]	/	11%[10 µM]	9%
CN(CC(=O)O)Cc1c[nH]c2ccccc12	19%[13.5 µM]	-2%	/	/	6%[10 µM]	/
COC(=O)c1c(-c2ccc(F)cc2)noc1N	1%	-2%	1%	-89*	-9%[10 µM]	16%
CC(C)C[C@H](N)C(=O)N[C@H](C(=O)N[C@@H](CCCN=C(N)N)C(=O)N[C@H](CS)C(=O)NCC(=O)N[C@@H](CCCCN)C(=O)N[C@@H](Cc1cnc[nH]1)C(=O)N[C@@H](CO)C(=O)N[C@@H](CCCN=C(N)N)C(=O)O)C(C)C	/	/	/	/	/	2%
Cn1c(=O)oc2cc(S(=O)(=O)N3CCCC(C(=O)NC4CCCc5ccccc54)C3)ccc21 (centres undefined)	3%	?	22%	-1	-29%	-2%
O=C(NNC(=O)c1ccc2nonc2c1)Nc1ccc(Cl)cc1	/	/	-5%[9.22 µM]	/	9%[10 µM]	4%
SMILES	ALDH1A1 block	HPGD block	HttQ103 aggreg	PNC inhibitor	HTT cytoprotect	CBFb RUNX1 block
O=C(NCc1ccccc1)C(=O)NCC1OCCN1S(=O)(=O)c1cccs1 (centres undefined)	?	-2%	3%	?	/	10%[2.36 µM]
O=C(c1ccc(-c2ccccc2)cc1)c1ccccc1C(=O)N1CCOCC1	?	-8%	-8%	19	-28%	-2%
C=CCOc1ccc(C2c3c(oc4ccccc4c3=O)C(=O)N2CCCN2CCOCC2)cc1 (centres undefined)	18µM*	-8%	16%	23	-4%	-2%
CS(=O)(=O)c1ncc(Cl)c(C(=O)Nc2ccc(N3CCOCC3)cc2)n1	10µM*	-28%	11µM*	-8	-22%[10 µM]	-21%
COc1ccc2c(c1)C(=O)[C@H](OC(=O)Nc1ccc(OC(F)F)cc1)[C@@H](c1ccc(OC)c(Br)c1)O2	4%	-8%	/	/	17%	-15%
CNC(=O)C(N)CSC(C)C1=C(C)c2cc3[n-]c(cc4nc(cc5[n-]c(cc1n2)c(C)c5CCC(=O)O)C(CCC(=O)O)=C4C)c(C)c3C(C)SCC(N)C(=O)NC.[Fe+2] (centres undefined)	/	/	-3%	/	7%	/
COC(=O)CC1C(=O)NCCN1C(=O)CSc1nnc(Nc2ccc(OC)cc2)s1 (centres undefined)	25µM*	?	-9%	31	27%	-10%
O=C(OCC(=O)N1CCN(c2ccccc2)CC1)c1ccc2ccccc2n1	8.9µM*	-7%	15%	3	7%	3%
CSc1ccccc1NC(=O)CSCc1ccc(C)cc1	-16%	16µM*	21%	25	-7%	16%
O=C(c1ccc2ccccc2c1)C1CCCN(S(=O)(=O)c2cccnc2)C1 (centres undefined)	25µM*	/	15%[9.22 µM]	/	?	5%
Cc1ccc(NC(=O)Cn2c(O)c(N=NC(=O)c3ccncc3)c3ccccc32)cc1	4.5µM*	/	32%	/	-30%	-4%
COC(=O)CNC(=O)C(=O)OC	2%	/	/	/	-30%	18%
CC1(C)CC(=O)C2=C(C1)Nc1[nH]c(=S)[nH]c(=O)c1C2c1ccccc1 (centres undefined)	?	8.9µM*	25%	-21	5%	2%
C=CCNC(=O)c1onc(CSc2cccc(OC)c2)c1C(=O)NCC=C	/	/	-14%[9.22 µM]	/	11%[10 µM]	13%
Cc1nc2ccccn2c1C(=O)NN=C1CCCC1	?	/	-1%	/	13%[10 µM]	-1%
O=C(c1ccco1)N1CCn2cccc2C1c1ccccc1 (centres undefined)	1.3µM*	/	-5%	/	0.89µM*	?
O=C(Nc1ccc(C(=O)N2CCCC2)cc1)c1ccc2c(c1)OCO2	?	6.3µM*	-11%	-17	-10%	3%
CCOC(=O)c1cccc(NC(=O)C2CCCO2)c1 (centres undefined)	2%	-16%	-13%	?	11%	4%
Oc1ccc2ccccc2c1/C=C\c1ccc2c(Br)cc(Br)c(O)c2n1	21%[13.5 µM]	-13%	/	/	-1%[10 µM]	/
CC1CCCCN1CCCNC(=O)c1ccc(Cc2nc3ccccc3[nH]2)cc1 (centres undefined)	4%	-2%	/	/	/	/
CCN(CC)S(=O)(=O)c1ccc(NC(=O)c2ccc(Sc3nncn3C)c([N+](=O)[O-])c2)cc1	?	-8%	27%	-6	-1%[1.9 µM]	-1%
COc1cccc(OCCn2cc(C(=O)c3ccco3)c3ccccc32)c1	22µM*	?	-26%	33	-16%[0.074 µM]	12%
Nc1nonc1-c1nc2ccccc2n1CC(=O)O	-7%	-10%	12%	28	2%	1%
O=C(NCc1cccs1)C12CC3CC(CC(C3)C1)C2	-5%	/	-7%	/	-22%	-3%
O=C1OC(Cc2ccccn2)C(O)=C1C1=NCCCCN1 (centres undefined)	8%	?	19%	7	-5%[10 µM]	-9%
